Results on 2 compounds are retold here after PubChem BioAssay (NCATS).

Where “and” joins values, the source holds several entries; their conditions need not be identical. Identical values can stand only once. Results filed as inconclusive are left out. More than one record can exist for a structure, and the calls need not agree. Calls of active or inactive are those of the source. Unless noted, calls follow the shape of the dose curve; as a rule, active = well fitted curve in the direction sought with a large enough effect; inconclusive = small, poorly fitted or top-dose-only effect, or another doubt; inactive = no such curve, though single readings can be large; an effect the other way counts as inactive or inconclusive. A value given as a limit tells only on which side of the number the result lay.

A short description of experiment [1]: AP1 Signaling Pathway (AID 357; active = well fitted curve in either direction with a large enough effect, not every such curve was filed as active;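 also: ME-180 reporter cells stimulated with EGF at its EC50 level; % is scaled to controls: 0 for no effect and ±100 for the full control effect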). The note with it: ME-180 AP-1-bla reporter, EGF-induced, beta-lactamase ratio, 5 h. In a few lines:
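First, ME-180 AP-1-bla cells were cultured overnight at 37 °C in low-serum Opti-MEM. Next, titrated compounds with EC50 EGF were incubated 5 hours. Finally, CCF4 was added for 2.5 hours and the 460/530 nm ratio recorded.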

Experiment [2] is described as follows: NFAT Signaling Pathway (AID 444; active = well fitted curve in either direction with a large enough effect, not every such curve was filed as active;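 also: carbachol stimulus at about its EC50 of 1 µM final; % is scaled to controls: 0 for no effect and ±100 for the full control effect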). The following applies: Jurkat NFAT-bla M1, carbachol, beta-lactamase ratio, 5 h. In a few lines: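 Jurkat cells carrying an NFAT-driven β-lactamase reporter and co-transfected muscarinic M1 receptor were treated with compound plus carbachol (1 uM final, an EC50 level) for 5 h at 37 °C. CCF4 loading followed for 1 h at RT; 460/530 nm ratio gave %activity.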

A short description of experiment [3]: Stat Signaling Pathway (AID 446; active = well fitted curve in either direction with a large enough effect, not every such curve was filed as active;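 also: ME-180 cervical cancer cells given 40 pM IL-6 alongside compound; SIE-controlled beta-lactamase reporter measured as 460/530 nm FRET emission ratio; % is scaled to controls: 0 for no effect and ±100 for the full control effect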). The note with it: ME-180 (cervical carcinoma) SIE beta-lactamase reporter, IL-6 stimulated, 5 h. Summed up:
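FRET read-out (405 nm excitation, 460/530 nm emission) of a beta-lactamase reporter under a STAT-inducible element in ME-180 cervical carcinoma cells. Cells with compound receive 40 pM IL-6 for 5 h. Values are normalised to AC90 stimulation and AC90 JAK-inhibitor controls.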

Experiment [4] addresses Mitogen-activated protein kinase 10 (Mus musculus) (UniProt Q61831). Put plainly: JNK3 AlphaScreen Assay (AID 530; active = well fitted curve in either direction with a large enough effect, not every such curve was filed as active;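 also: kinase came from lysate of stimulated human HepG2 cells; signal reports phosphorylation of biotinylated GST-cJun 1-79 at Ser73 with 10 µM ATP; % is scaled to controls: 0 for no effect and ±100 for the full control effect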). The note with it: JNK3 lysate, c-Jun phosphorylation; series mostly up to 57.1 µM. In a few lines:
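Phosphorylation of biotinylated GST-cJun(1-79) at Ser73 is measured by AlphaScreen proximity luminescence. Enzyme is JNK3 in HepG2 lysates activated with interleukin-1beta and tumor necrosis factor alpha; ATP is 10 uM final.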
For orientation: Alpha assays give light when donor and acceptor beads are brought close together.

Experiment [5] deals with 3',5'-cyclic-AMP phosphodiesterase 4B (Homo sapiens) (UniProt Q07343). Put plainly: qHTS Assay for Inhibitors of PDE-IV (AID 607; active = well fitted activation curve with a large enough effect in the main read-out, with a control signal flat, not every such curve was filed as active; also: % of control where 0% means no effect). The note with it: HEK293 ACTOne CNG channel cells, membrane potential fluorescence; series mostly up to 22.9 µM. In a few lines: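 Cell-based read-out of cAMP via a modified cyclic nucleotide-gated channel and membrane potential dye (535/590 nm) in HEK293 cells expressing PDE4 endogenously. Compounds tested up to 22.9 uM final; 100 uM RO 20-1724 reference.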
Chain of 3',5'-cyclic-AMP phosphodiesterase 4B (Homo sapiens) (Q07343 whole entry, looked up): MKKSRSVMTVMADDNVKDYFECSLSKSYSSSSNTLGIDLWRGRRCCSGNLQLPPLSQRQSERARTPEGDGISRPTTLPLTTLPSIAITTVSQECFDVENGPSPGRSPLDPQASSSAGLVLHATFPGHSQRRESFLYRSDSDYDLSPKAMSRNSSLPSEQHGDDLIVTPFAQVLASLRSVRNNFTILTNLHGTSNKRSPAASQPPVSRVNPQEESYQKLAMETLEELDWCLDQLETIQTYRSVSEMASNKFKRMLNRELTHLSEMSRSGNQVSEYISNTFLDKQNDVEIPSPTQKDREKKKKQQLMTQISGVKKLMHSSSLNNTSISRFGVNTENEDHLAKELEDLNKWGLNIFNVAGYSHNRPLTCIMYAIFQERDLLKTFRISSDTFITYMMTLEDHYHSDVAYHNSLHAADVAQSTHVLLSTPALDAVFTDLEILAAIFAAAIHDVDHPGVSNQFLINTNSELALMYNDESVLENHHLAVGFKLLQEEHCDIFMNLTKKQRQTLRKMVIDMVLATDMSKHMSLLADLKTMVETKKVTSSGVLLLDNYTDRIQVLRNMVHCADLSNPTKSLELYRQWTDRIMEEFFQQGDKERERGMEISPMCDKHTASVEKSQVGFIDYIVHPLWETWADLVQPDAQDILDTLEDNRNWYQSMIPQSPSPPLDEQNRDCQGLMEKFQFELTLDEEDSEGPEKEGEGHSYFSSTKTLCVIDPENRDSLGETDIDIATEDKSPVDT
On the technique in general: Quantitative high-throughput screening tests each substance at several concentrations.

Experiment [6] addresses Guanine nucleotide-binding protein G(i) subunit alpha-1 (Homo sapiens) (UniProt P63096). Kind of experiment: qHTS Assay for Inhibitors of RGS12 GoLoco Motif Activity (Green Fluorophore) (AID 879).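 Also: 0% = labeled peptide with Gαi1 and full inhibition = labeled peptide alone without protein; negative values mean loss of peptide binding seen as reduced polarization.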 The following applies: Galphai1/FITC-RGS12 GoLoco peptide, fluorescence polarization; series mostly up to 57.1 µM. In a few lines: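 A drop in FITC polarization marked displacement of the FITC-tagged RGS12 GoLoco peptide (10 nM) from Gαi1 (50 nM). Compounds were incubated 10 min at room temperature in Tris pH 7.5 buffer containing 150 mM NaCl, 0.1 mM GDP and 0.05% NP40; unlabeled peptide titration served as control.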

In experiment [7] the target is Pyruvate kinase (Leishmania mexicana) (UniProt Q27686). Kind of experiment: qHTS Validation Assay for Inhibitors of Leishmania Mexicana Pyruvate Kinase (AID 945).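 Also: 0% = DMSO only neutral control wells.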 The following applies: purified L. mexicana pyruvate kinase, enzyme activity, E451W mutant enzyme; series mostly up to 57.5 µM. Summed up: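 Luminescent ATP detection (PKLight) after a 1 h room-temperature reaction of 0.2 nM LmPYK E451W mutant with 0.5 mM PEP and 0.1 mM ADP at pH 7.2. Activity is normalized to DMSO-only control wells.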
Chain of Pyruvate kinase (Leishmania mexicana) (Q27686 2-499 E452W): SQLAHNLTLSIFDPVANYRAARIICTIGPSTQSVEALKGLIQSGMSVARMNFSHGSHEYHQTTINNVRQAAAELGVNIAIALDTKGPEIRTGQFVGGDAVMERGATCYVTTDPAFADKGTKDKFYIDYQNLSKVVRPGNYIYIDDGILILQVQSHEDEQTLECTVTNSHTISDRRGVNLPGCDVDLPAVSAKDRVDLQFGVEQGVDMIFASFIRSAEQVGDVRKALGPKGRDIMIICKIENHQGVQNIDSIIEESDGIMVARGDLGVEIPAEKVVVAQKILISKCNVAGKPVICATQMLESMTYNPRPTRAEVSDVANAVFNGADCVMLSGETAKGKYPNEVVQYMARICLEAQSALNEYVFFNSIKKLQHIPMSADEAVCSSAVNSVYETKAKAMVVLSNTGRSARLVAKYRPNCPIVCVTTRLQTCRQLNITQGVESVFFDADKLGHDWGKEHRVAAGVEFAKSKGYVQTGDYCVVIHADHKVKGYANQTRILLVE

Experiment [8] has as its target Pyruvate kinase PKM (Homo sapiens) (UniProt P14618). Put plainly: qHTS Assay for Activators of Human Muscle Pyruvate Kinase (AID 954; active = well fitted curve in the direction sought with a large enough effect, not every such curve was filed as active;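 also: 0% = uninhibited enzyme and -100% = no enzyme or full thiadiazolimine inhibition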). The note with it: purified human muscle pyruvate kinase, luciferase-coupled luminescence, 1 h; series mostly up to 57.5 µM. In a few lines:
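ATP production by PKM2 detected via luciferase luminescence after 1 h room-temperature reaction (0.1 nM enzyme, PEP at Km 0.5 mM, ADP 0.1 mM, pH 7.2 imidazole buffer). Inhibition scaled to no-enzyme control; activation referenced to 0.3 nM enzyme wells.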

Experiment [9] deals with alpha-glucosidase (Oryza sativa, rice) (UniProt Q653V4). Put plainly: Counterscreen for Glucocerebrosidase Inhibitors: qHTS Assay for Rice alpha-Glucosidase at pH 5.0 (AID 997).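 Also: 0% = full activity with enzyme and -100% = basal without enzyme.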 The note with it: rice alpha-glucosidase enzyme activity; series mostly up to 76.9 µM. In a few lines: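 Endpoint fluorogenic assay at pH 5.0: compounds (0.7 nM to 77 uM) titrated against 4 nM rice enzyme and 400 uM 4-MU-alpha-glucoside for 20 min at room temperature; NaOH/glycine stop, read ex 365/em 440 nm, Hill-fitted AC50.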

Experiment [10] can be described thus: qHTS Assay for Lipid Storage Modulators (AID 1519; calls by dose curve). The following applies: Drosophila S3 cells, BODIPY lipid droplet/cell ratio, laser cytometry, cells loaded with oleic acid; for activity change, negative = inhibition: at 25.7 µM (top of the series). Summed up: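 Cells seeded at 5,000 per well were treated with compounds over a concentration series and loaded with oleic acid (400 uM, as added). Lipid droplet fluorescence (488 nm excitation, 500-530 nm channel) was read by laser-scanning cytometry and normalized to 20 uM Triacsin C.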

Experiment [11] has as its target ATP-dependent 6-phosphofructokinase (Trypanosoma brucei brucei) (UniProt O15648). Kind of experiment: qHTS Assay to Find Inhibitors of T. brucei phosphofructokinase: hit validation (AID 492961). The note with it: T. brucei PFK, ADP-Glo luminescence; series mostly up to 24.3 µM. Summed up: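 Reaction: 0.1 M triethanolamine pH 8.0, 5 mM MgCl2, F6P 0.5 mM, ATP 0.1 mM, PFK 1.25 nM, 45 min RT. Read-out: ADP-Glo luminescence. Analysis: concentration-response fits, classed by r2 and efficacy.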

Experiment [12] addresses Ubiquitin carboxyl-terminal hydrolase 1 (Homo sapiens) (UniProt O94782). Kind of experiment: Inhibitors of USP1/UAF1: Pilot qHTS (AID 504865).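 Also: rhodamine fluorescence freed from ubiquitin-rhodamine substrate followed over time; top concentration of the series differs between compounds; % is scaled to controls: 0 for no effect and ±100 for the full control effect; nearly all actives have a fitted effect of over 35% in size.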 The note with it: purified USP1/UAF1, Ub-rhodamine cleavage fluorescence; series mostly up to 54.9 µM. Summed up: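 1nM USP1/UAF1 + cpd, 15 min RT; start w/ Ub-Rho 150nM final; kinetic FL 480/540 nm, 6 reads q60 s. Buffer 50mM HEPES pH 7.8, 0.5mM EDTA, 1mM TCEP, 0.01% Tween-20, 0.1 mg/ml BSA.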

Experiment [13] has as its target Luciferin 4-monooxygenase (Photinus pyralis) (UniProt P08659). Put plainly: Biochemical firefly luciferase enzyme assay for NPC (AID 624030).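 Also: purified P. pyralis luciferase at 10 nM with luciferin and ATP substrate; 0% = DMSO and -100% = full luciferase inhibition by PTC124 control; nearly all actives have a fitted effect of over 70% in size.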 The following applies: purified P. pyralis luciferase, luminescence, 5 min; series mostly up to 58.6 µM. In a few lines:
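Counter-screen for direct inhibition of the luciferase enzyme by approved-drug library compounds, run at 10 nM enzyme in 50 mM Tris acetate (final). Luminescence was read within 5 min of enzyme-buffer addition and normalized to PTC124 versus DMSO (0%).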

In experiment [14] the target is Cytochrome P450 1A2 (Homo sapiens) (UniProt P05177). Kind of experiment: p450-cyp1a2 (AID 410; calls by dose curve; also: potency is read from the fitted curve at half-maximal effect). The following applies: recombinant CYP1A2, luciferin-ME demethylation, luminescence; series mostly up to 57 µM. In a few lines:
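O-Demethylation of luciferin 6' methyl ether by human CYP1A2 is monitored as luciferase luminescence. Substrate sits at Km (100uM); enzyme is 20nM. Values are scaled to 57 uM furafylline as maximal inhibition.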

In experiment [15] the target is Glucocorticoid receptor (Homo sapiens) (UniProt P04150). Put plainly: GR-GFP Redistribution (AID 450;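 active = compounds whose dose series gives a full or clear partial fitted curve of increased nuclear translocation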; also: potency is read from the fitted curve at half-maximal effect). The note with it: U2OS GR-GFP nuclear translocation, laser cytometry, 2 h.
Chain of Glucocorticoid receptor (Homo sapiens) (P04150 whole entry, looked up): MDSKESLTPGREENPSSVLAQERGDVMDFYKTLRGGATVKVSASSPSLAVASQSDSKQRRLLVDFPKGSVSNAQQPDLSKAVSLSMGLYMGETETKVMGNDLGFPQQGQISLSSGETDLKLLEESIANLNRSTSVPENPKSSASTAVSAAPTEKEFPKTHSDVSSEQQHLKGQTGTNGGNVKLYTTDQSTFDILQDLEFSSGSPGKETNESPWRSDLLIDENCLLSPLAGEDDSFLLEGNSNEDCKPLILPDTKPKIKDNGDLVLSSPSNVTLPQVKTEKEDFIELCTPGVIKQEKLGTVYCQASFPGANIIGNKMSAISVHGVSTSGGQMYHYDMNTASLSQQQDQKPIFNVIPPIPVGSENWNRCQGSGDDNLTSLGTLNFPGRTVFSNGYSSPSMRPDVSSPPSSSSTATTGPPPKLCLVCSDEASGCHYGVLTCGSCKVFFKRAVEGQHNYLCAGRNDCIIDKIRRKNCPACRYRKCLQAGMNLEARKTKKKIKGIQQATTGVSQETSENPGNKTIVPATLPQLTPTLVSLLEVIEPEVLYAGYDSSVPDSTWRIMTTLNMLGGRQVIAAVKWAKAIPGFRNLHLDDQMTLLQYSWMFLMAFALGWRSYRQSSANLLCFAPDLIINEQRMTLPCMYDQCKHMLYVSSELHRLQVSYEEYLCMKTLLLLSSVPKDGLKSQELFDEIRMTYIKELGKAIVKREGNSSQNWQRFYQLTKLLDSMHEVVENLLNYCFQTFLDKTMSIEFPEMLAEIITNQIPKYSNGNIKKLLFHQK
Experiment [16] has the same target. Kind of experiment: GR-EFC Redistribution (AID 451; calls by dose curve; also: potency is read from the fitted curve at half-maximal effect). The following applies: CHO-K1 GR-EFC translocation, beta-gal luminescence, 2 h. In a few lines:
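CHO-K1 cells stably expressing nuclear-localized β-gal enzyme acceptor and GR fused C-terminally to the enzyme donor fragment; ligand-driven nuclear translocation restores β-gal by complementation. Compounds titrated up to 46 uM final, 2 h at 37 °C; luminescence read.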

Experiment [17] can be described thus: qHTS profiling for inhibitors of Plasmodium falciparum proliferation (AID 504749).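 Also: 0% = DMSO vehicle and full inhibition = artemisinin control; nearly all actives have a fitted effect of over 60% in size.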 The note with it: P. falciparum in erythrocytes, SYBR Green DNA, 72 h, at 28.7 µM (top of the series). Summed up: (§1)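 Quantitative HTS: compounds pinned into medium, infected erythrocytes added (0.3% parasitemia, 2.5% hematocrit), 72 h culture at 37 C under 5% CO2. Saponin/Triton lysis with SYBR Green I, overnight RT, then fluorescence read.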

The next experiment deals with AS120. The experiment is described as above. The following applies: P. falciparum in erythrocytes, SYBR Green DNA, 72 h; series mostly up to 28.7 µM. In a few lines: as §1
The subject of a further experiment is CP238. The description is as above. The following applies: P. falciparum in erythrocytes, SYBR Green DNA, 72 h; series mostly up to 12.8 µM. Summed up: as §1
For a further experiment, the system named is FAB9. The description is as above. The note with it: P. falciparum in erythrocytes, SYBR Green DNA, 72 h; series mostly up to 12.8 µM. Summed up:
as §1

Where [18] appears, read: measured here: cell count channel max response.
Where [19] appears, read: measured here: lipid channel max response.

Chain of Guanine nucleotide-binding protein G(i) subunit alpha-1 (Homo sapiens) (P63096 whole entry, looked up): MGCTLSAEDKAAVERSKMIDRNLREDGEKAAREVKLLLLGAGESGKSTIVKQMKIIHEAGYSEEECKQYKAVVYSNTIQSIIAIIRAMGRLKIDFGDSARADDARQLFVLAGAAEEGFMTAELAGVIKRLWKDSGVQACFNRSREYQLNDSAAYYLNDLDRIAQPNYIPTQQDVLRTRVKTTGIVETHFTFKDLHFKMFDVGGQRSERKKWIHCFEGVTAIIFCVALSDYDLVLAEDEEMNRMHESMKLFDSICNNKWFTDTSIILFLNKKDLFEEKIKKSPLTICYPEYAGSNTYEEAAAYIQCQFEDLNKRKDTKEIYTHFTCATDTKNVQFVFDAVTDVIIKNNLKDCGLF
Chain of Luciferin 4-monooxygenase (Photinus pyralis) (P08659 whole entry, looked up): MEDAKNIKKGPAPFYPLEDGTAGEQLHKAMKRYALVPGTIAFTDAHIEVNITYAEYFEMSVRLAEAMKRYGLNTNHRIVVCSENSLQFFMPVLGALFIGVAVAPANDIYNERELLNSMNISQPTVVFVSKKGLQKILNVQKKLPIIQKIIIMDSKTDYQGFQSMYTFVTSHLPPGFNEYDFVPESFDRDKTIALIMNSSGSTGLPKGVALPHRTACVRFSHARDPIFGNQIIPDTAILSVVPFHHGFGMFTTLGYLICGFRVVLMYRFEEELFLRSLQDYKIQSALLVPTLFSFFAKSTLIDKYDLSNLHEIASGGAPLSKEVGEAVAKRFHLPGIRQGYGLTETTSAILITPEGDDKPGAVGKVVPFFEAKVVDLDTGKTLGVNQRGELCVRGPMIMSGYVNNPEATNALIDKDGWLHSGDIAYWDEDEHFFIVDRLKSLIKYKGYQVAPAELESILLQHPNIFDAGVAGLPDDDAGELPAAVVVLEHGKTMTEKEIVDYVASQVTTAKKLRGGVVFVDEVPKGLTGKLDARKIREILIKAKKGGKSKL
Chain of ATP-dependent 6-phosphofructokinase (Trypanosoma brucei brucei) (O15648 whole entry, looked up): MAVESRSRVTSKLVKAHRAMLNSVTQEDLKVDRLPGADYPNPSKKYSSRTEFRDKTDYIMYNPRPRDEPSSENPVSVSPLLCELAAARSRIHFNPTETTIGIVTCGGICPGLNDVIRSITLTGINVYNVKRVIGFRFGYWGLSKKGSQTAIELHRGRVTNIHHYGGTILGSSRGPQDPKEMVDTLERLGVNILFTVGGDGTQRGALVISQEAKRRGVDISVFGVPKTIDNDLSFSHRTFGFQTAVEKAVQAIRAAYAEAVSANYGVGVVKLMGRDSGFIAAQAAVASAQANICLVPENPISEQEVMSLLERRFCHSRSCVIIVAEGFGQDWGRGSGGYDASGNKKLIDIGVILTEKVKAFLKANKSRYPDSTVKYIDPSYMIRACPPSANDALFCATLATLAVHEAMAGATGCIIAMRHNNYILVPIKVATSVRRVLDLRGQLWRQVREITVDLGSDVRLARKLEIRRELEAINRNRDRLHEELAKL
Chain of Ubiquitin carboxyl-terminal hydrolase 1 (Homo sapiens) (O94782 whole entry, looked up): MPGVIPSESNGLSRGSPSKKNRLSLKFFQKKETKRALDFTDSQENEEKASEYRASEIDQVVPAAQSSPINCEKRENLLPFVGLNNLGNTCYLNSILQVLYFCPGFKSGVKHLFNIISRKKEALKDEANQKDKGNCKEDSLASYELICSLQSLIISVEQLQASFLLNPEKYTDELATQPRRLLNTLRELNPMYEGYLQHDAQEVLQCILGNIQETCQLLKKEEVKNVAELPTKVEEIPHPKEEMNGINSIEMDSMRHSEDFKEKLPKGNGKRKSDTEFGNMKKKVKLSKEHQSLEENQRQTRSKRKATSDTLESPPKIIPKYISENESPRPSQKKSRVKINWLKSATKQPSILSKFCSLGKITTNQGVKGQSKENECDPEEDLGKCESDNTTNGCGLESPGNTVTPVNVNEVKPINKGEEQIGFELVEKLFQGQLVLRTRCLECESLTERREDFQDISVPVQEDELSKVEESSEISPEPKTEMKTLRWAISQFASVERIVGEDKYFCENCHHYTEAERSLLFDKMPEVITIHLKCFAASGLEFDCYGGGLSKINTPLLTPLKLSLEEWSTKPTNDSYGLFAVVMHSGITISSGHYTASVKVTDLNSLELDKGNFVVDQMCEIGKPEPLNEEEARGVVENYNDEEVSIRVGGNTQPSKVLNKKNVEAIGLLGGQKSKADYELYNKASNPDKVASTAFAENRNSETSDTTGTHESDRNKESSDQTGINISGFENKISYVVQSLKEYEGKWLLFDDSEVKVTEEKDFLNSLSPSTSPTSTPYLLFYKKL
Chain of Cytochrome P450 1A2 (Homo sapiens) (P05177 whole entry, looked up): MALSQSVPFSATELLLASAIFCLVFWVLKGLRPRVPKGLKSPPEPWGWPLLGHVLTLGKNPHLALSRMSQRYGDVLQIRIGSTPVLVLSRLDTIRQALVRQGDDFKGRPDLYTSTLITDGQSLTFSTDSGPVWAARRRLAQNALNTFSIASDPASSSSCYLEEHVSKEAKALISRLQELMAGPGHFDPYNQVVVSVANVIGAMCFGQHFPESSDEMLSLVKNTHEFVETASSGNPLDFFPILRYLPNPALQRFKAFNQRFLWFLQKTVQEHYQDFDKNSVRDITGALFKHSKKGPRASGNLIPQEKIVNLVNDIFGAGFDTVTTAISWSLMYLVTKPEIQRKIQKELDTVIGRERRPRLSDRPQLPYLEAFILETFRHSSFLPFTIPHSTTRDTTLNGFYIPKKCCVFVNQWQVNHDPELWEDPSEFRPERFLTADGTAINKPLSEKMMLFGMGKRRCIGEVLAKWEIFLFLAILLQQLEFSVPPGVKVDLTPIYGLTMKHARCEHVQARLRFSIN

For `C[C@@H](C(=O)O)c1cccc(C(=O)c2ccccc2)c1`, the activity change, negative = inhibition in experiment [1] (at 17.2 µM (top of the series)) is 5.98% (inactive); in experiment [1] (at 38 µM (top of the series)) it was 9.29% (inactive); in experiment [2] (at 17.2 µM (top of the series)) it was 5.64% (inactive); in [2] (at 38 µM (top of the series)), 19.5% (inactive); in experiment [10], -0.218% (inactive). The values for the activity, negative = inhibition in experiment [3] (at 17.2 µM (top of the series)) and in experiment [3] (at 38 µM (top of the series)) were 6.92% (inactive) and 4.82% (inactive), respectively. Besides, the Potency result in [4], in experiment [5], in experiment [6] and in [12] was “inactive” throughout. The compound was called inactive in experiment [7], in experiment [8], in [9], in experiment [11] and in [13]. The results for the max response in [10] (setting [18]) and in [10] (setting [19]) were 11.1% and 10.1%, respectively.

As to `CO/N=C(\C(=O)N[C@@H]1C(=O)N2C(C(=O)O)=C(COC(C)=O)CS[C@@H]12)c1csc(N)n1`, the activity change, negative = inhibition was -5.85% (inactive) in [1] (at 17.2 µM (top of the series)), -1.56% (inactive) in experiment [1] (at 38 µM (top of the series)) and -0.702% (inactive) in experiment [10]. Besides, the Potency entry in [14] was “inactive and 12.6 µM (active)”; in experiment [15], > 46 µM (inactive) and > 20.6 µM (inactive); in [16], > 46 µM (inactive) and > 20.6 µM (inactive). Also, the activity, negative = inhibition in experiment [3] (at 17.2 µM (top of the series)) was 3.57% (inactive); in experiment [3] (at 38 µM (top of the series)), -20.5% (inactive); in [17] (parasite line A) it was 7.66% (inactive); in [17] (parasite line B), -2.07% (inactive). Further, the Potency entry (in [4]; in experiment [5]; in experiment [6]; in experiment [12]; with AS120; with CP238) was “inactive” throughout. The Potency result in the experiment with FAB9 is “inactive”. In addition, the call in experiment [7], in [9], in experiment [11] and in experiment [13] was inactive. For the same compound, the max response in experiment [10] (setting [18]) was -14.1%; in [10] (setting [19]) it was -14.6%.
